Unmarked numbers belong to inactive results. Inconclusive results are not listed. Entries that show only a call come without a potency. The source made the active and inactive calls. Unless noted, the call rests on the fitted dose curve.
Assays:
[1] = Nuclear factor erythroid 2-related factor 2/antioxidant responsive element (Nrf2/ARE) small molecule agonists: qHTS cell viability counter screen in human keratinocytes (AID 1919968; active means well fitted curve in the direction sought with a large enough effect in the repeat runs; an effect the other way counts as inactive or inconclusive; further: nearly all actives have a fitted effect of over 55% in size)
How it was run: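 Cells of the KeratinoSens line were plated at 1,500 per well and left for 5 h before compound transfer from DMSO stocks. After a 23 h incubation (37 C, 5% CO2), CellTiter-Fluor was added. Signal was taken as fluorescence intensity 1 h later.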

[2] = Nuclear factor erythroid 2-related factor 2/antioxidant responsive element (Nrf2/ARE) small molecule agonists: luciferase reporter gene qHTS assay in human keratinocytes (AID 1919969); further: nearly all actives have a fitted effect of over 35% in size; further: potency means the concentration at half of the fitted maximal effect
[3] = molecular target: Gonadotropin-releasing hormone receptor (Homo sapiens) (UniProt P30968); test: Human gonadotropin-releasing hormone receptor (GnRHR) small molecule agonists, calcium flux assay in GnRHR-HEK293 cells (AID 1920063); further: nearly all actives have a fitted effect of over 35% in size
Gonadotropin-releasing hormone receptor (Homo sapiens), sequence (P30968 whole entry, looked up): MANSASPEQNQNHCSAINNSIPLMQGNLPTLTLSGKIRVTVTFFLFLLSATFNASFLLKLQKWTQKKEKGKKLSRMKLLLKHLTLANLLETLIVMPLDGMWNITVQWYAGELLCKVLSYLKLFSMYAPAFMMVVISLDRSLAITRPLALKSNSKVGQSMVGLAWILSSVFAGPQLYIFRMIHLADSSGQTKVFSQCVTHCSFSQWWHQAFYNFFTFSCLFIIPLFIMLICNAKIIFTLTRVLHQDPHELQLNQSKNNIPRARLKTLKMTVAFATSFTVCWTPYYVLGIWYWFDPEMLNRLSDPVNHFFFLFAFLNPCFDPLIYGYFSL
How it was run: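 Compounds dissolved in DMSO are pin-transferred onto dye-loaded GnRHR-HEK293 cells, which were seeded 18 h before at 37 C/5% CO2. Calcium signal is read as fluorescence intensity at 1 s intervals for 3 min.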

[4] = molecular target: KiSS-1 receptor (Homo sapiens) (UniProt Q969F8); test: Human kisspeptin (KISS1R) small molecule agonists, calcium flux assay in KISS1R-HEK293 cells (AID 1920064; active means well fitted curve in the direction sought with a large enough effect in the repeat runs; an effect the other way counts as inactive or inconclusive)
KiSS-1 receptor (Homo sapiens), sequence (Q969F8 whole entry, looked up): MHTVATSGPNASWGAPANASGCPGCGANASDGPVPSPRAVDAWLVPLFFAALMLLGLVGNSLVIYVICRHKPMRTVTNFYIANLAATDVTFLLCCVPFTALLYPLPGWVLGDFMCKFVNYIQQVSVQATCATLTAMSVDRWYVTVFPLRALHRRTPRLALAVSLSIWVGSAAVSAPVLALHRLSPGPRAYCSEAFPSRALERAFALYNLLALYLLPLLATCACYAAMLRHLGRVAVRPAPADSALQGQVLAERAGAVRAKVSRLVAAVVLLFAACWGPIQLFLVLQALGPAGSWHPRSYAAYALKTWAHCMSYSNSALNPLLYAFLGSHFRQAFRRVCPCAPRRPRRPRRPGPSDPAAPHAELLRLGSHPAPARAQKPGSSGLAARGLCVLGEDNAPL
How it was run: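 Cell line: HEK293, stable human KISS1R. Dye loading 1 h at 37 C after 18 h culture. Read: kinetic fluorescence, 480/540 nm, 3 min at 1 s intervals.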

[5] = G protein-coupled receptor (GPCR) small molecule agonists, calcium flux assay: HEK293 wild type cell line counter screen (AID 1920065)
How it was run: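 Tox21 10K compounds, 15 concentrations each in triplicate, pin-transferred in DMSO onto dye-loaded cells; kinetic read at 480/540 nm for 3 min, 1 s intervals.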

[6] = p53 small molecule agonists, cell-based qHTS assay with human liver microsomes: qHTS cell viability counter screen (AID 1963579); further: nearly all actives have a fitted effect of over 45% in size
How it was run: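 Luminescent CellTiter-Glo read-out, 30 min at room temperature, gauged cytotoxicity in p53RE-bla cells exposed 16 h at 37 C to DMSO-dissolved compounds with metabolic activation by human liver microsomes and NADPH, each 0.5 mg/mL final.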

[7] = p53 small molecule agonists, cell-based qHTS assay with rat liver microsomes: qHTS cell viability counter screen (AID 1963580); further: nearly all actives have a fitted effect of over 45% in size
How it was run: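 Counter screen for cytotoxicity under metabolic activation: rat liver microsomes and NADPH, 0.5 mg/mL final each, added with compounds to p53RE-bla HCT-116 cells; 16 h at 37 C, then ATP luminescence read.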

[8] = p53 small molecule agonists, cell-based qHTS assay (AID 1963582; active means well fitted activation curve with a large enough effect in the signal ratio in the repeat runs, not every such curve was filed as active; the % refers to the signal ratio)
How it was run: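 16 h compound exposure (37 C) of p53 response element–bla cells, preceded by 5 h recovery at 37 C/5% CO2; read-out via LiveBLAzer B/G FRET substrate, 2 h RT, fluorescence intensity.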

[9] = molecular target: 5-hydroxytryptamine receptor 2A (Homo sapiens) (UniProt P28223); test: 5-hydroxytryptamine receptor 2A (HTR2A) small molecule antagonists, cell-based qHTS assay (AID 1963586); further: nearly all actives have a fitted effect of over 45% in size
5-hydroxytryptamine receptor 2A (Homo sapiens), sequence (P28223 whole entry, looked up): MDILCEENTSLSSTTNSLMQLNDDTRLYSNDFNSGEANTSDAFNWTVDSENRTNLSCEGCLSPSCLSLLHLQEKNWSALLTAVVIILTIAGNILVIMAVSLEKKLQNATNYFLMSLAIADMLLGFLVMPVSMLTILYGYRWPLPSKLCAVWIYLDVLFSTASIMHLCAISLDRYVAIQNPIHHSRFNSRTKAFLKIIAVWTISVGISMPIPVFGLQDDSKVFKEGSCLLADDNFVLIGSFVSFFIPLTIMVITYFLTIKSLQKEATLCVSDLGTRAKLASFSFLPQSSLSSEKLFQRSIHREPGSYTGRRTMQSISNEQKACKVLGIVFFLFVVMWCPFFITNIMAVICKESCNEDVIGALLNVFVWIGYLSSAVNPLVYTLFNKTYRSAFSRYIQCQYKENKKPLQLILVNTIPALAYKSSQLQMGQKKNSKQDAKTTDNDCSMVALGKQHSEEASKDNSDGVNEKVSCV
How it was run: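 CHO cells stably expressing human HTR2A were plated for 18 h at 37 C, then loaded with calcium dye for 1 h. Compounds were preincubated 5 min at room temperature before DOI (4 nM solution) was added. Kinetic fluorescence was read for 3 min.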

[10] = molecular target: 5-hydroxytryptamine receptor 2A (Homo sapiens) (UniProt P28223); test: 5-hydroxytryptamine receptor 2A (HTR2A) small molecule agonists, cell-based qHTS assay (AID 1963587); further: nearly all actives have a fitted effect of over 30% in size
How it was run: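 HTR2A-CHO cells, plated 18 h at 37 C/5% CO2, dye-loaded 1 h at 37 C; compounds in DMSO added by pin tool (agonist mode). Intracellular calcium flux read as kinetic fluorescence on FDSS over 2 min at 1 s intervals.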

[11] = cAMP Responsive Elements (CRE) small molecule antagonists, cell-based qHTS assay (AID 1963591; active means well fitted inhibition curve with a large enough effect in the signal ratio in the repeat runs, not every such curve was filed as active; the % refers to the signal ratio)
How it was run: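 First, CRE-bla HEK293T cells settled 18 h at 37 C. Next, compound and 0.25 uM final NKH477 were applied for 3 h. Last, LiveBLAzer B/G substrate was loaded for 2 h at room temperature.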

[12] = molecular target: Beta-2 adrenergic receptor (Homo sapiens) (UniProt P07550); test: Adrenergic beta2 receptor (ADRB2) small molecule antagonists, cell-based qHTS assay (AID 1963592); further: series mostly up to about 92 µM; nearly all actives have a fitted effect of over 50% in size
Beta-2 adrenergic receptor (Homo sapiens), sequence (P07550 whole entry, looked up): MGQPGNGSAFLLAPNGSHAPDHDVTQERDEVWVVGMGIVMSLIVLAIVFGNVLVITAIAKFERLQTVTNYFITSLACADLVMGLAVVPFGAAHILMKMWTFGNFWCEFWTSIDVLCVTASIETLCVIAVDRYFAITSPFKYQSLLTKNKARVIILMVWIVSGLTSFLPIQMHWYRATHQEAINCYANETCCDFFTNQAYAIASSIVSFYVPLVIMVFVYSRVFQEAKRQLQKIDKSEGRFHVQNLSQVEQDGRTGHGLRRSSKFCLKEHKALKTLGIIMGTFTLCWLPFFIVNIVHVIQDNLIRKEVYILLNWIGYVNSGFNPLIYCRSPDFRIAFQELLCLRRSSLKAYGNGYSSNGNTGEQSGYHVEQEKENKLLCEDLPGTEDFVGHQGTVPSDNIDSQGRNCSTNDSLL
How it was run: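 Assay format: CHO-ADRB2 cells, 18-20hr seeding at 37C/5% CO2, then compound plus 1nM isoproterenol agonist mix for 0.5hr RT. Homogeneous time-resolved fluorescence cAMP detection after 1hr, expressed as 665/615 nm ratio.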

[13] = molecular target: Beta-2 adrenergic receptor (Homo sapiens) (UniProt P07550); test: Adrenergic beta2 receptor (ADRB2) small molecule agonists, cell-based qHTS assay (AID 1963593);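 further: CHO cells stably overexpressing human ADRB2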
How it was run: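 CHO cells stably over-expressing ADRB2 were plated overnight at 37C, then dosed with compounds plus a stimulation mix containing 100uM IBMX and 25uM Ro-20-1724 for 0.5hr at room temperature. cAMP was measured by HTRF competition, 1hr.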

[14] = molecular target: D(2) dopamine receptor (Homo sapiens) (UniProt P14416); test: Dopamine D2 receptor (DRD2) small molecule agonists, cell-based qHTS assay (AID 1963594); further: nearly all actives have a fitted effect of over 35% in size
D(2) dopamine receptor (Homo sapiens), sequence (P14416 whole entry, looked up): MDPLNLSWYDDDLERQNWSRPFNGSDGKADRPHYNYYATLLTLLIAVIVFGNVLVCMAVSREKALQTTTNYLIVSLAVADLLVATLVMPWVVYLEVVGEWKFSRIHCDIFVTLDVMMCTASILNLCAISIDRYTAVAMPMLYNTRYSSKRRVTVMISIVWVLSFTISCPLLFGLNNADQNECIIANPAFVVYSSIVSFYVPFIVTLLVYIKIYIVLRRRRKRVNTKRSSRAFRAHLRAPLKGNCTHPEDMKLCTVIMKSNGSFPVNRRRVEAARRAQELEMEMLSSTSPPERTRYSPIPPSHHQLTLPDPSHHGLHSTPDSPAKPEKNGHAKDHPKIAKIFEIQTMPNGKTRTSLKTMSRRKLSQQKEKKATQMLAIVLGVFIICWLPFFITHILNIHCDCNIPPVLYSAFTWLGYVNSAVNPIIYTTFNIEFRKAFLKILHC
How it was run: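 HEK293 cells stably expressing DRD2 were cultured 24 h at 37 C, then given Ro20-1724 (0.1 mM final) and compounds for 10 min at room temperature. NKH477 (200nM) was then added for 30 min. cAMP was read by HTRF.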

[15] = molecular target: D(2) dopamine receptor (Homo sapiens) (UniProt P14416); test: Dopamine D2 receptor (DRD2) small molecule antagonists, cell-based qHTS assay (AID 1963595; active means well fitted inhibition curve with a large enough effect in the signal ratio in the repeat runs, with a control signal flat; the % refers to the signal ratio)
How it was run: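 Readout: HTRF cAMP, cAMP-d2 competing with cellular cAMP for anti-cAMP cryptate, read after 1 h. Cells: DRD2-HEK293. Conditions: 0.1 mM Ro20-1724, 12 nM quinpirole, 200 nM NKH477, 30 min RT.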

[16] = molecular target: Muscarinic acetylcholine receptor M1 (Homo sapiens) (UniProt P11229); test: Cholinergic receptor muscarinic 1 (CHRM1) small molecule antagonists, cell-based qHTS assay (AID 1963588); further: nearly all actives have a fitted effect of over 40% in size
Muscarinic acetylcholine receptor M1 (Homo sapiens), sequence (P11229 whole entry, looked up): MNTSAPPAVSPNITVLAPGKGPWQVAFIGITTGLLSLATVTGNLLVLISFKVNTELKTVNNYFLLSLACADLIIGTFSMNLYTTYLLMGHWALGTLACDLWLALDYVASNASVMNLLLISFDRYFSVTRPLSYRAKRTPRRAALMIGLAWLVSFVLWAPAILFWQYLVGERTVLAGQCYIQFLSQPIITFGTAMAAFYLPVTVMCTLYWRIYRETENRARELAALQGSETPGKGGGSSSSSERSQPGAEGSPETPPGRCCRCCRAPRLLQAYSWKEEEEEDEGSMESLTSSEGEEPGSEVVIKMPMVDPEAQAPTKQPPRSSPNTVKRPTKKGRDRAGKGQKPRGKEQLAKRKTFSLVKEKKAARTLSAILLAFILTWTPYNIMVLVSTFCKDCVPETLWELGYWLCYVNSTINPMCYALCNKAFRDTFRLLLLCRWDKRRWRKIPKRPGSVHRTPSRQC
How it was run: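 Compounds were tested at 15 concentrations in three independent runs. Dye-loaded CHRM1-CHO cells were exposed 5 min at room temperature before stimulation by acetylcholine added at 50nM. Intracellular calcium was read kinetically on FDSS for 3 min.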

[17] = cAMP Responsive Elements (CRE) small molecule agonists, cell-based qHTS assay (AID 1963590)
How it was run: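 HEK 293T cells stably bearing CRE-bla were plated at 2,000 cells per well and rested 18 h. Compounds, positive controls or DMSO were added for 3 h at 37 C. LiveBLAzer B/G substrate was then loaded for 2 h at room temperature.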

[18] = molecular target: Muscarinic acetylcholine receptor M1 (Homo sapiens) (UniProt P11229); test: Cholinergic receptor muscarinic 1 (CHRM1) small molecule agonists, cell-based qHTS assay (AID 1963589); further: nearly all actives have a fitted effect of over 35% in size
How it was run: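 Homogeneous fluorescence calcium flux, agonist mode. Human M1-expressing CHO cells; compound dosed at 15 concentrations, three independent runs; signal sampled every 1 sec.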

[19] = p53 small molecule agonists, cell-based qHTS assay: qHTS cell viability counter screen (AID 1963581); further: nearly all actives have a fitted effect of over 45% in size
How it was run: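 ATP content measured by luminescence in HCT-116 p53RE-bla cells treated 16 h at 37 C, same wells as the reporter screen.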

Row | SMILES | Potency [1] | Potency [2] | Potency [3] | Potency [4] | Potency [5] | Potency [6] | Potency [7] | Potency [8] | Potency [9] | Potency [10] | Potency [11] | Potency [12] | Potency [13] | Potency [14] | Potency [15] | Potency [16] | Potency [17] | Potency [18] | Potency [19]
1 | C[C@H](CN1CCOCC1)C(C(=O)N1CCCC1)(c1ccccc1)c1ccccc1 | inactive | inactive | inactive | inactive | inactive | inactive | inactive | inactive | inactive | inactive | inactive | inactive | inactive | inactive | inactive | – | – | – | –
2 | OCCBr | inactive | inactive | inactive | inactive | inactive | inactive | inactive | – | inactive | inactive | inactive | inactive | – | inactive | inactive | inactive | inactive | – | –
3 | O=C(O)c1c(Cl)ccc2cc(Cl)cnc12 | inactive | inactive | inactive | inactive | inactive | inactive | inactive | – | inactive | inactive | – | inactive | inactive | – | – | inactive | inactive | inactive | –
4 | CCC1(CCC(C)C)C(=O)NC(=O)NC1=O | inactive | inactive | inactive | inactive | inactive | inactive | inactive | – | – | – | – | inactive | – | – | inactive | – | inactive | – | inactive
5 | BrCC1CO1 (stereo not drawn) | inactive | inactive | inactive | inactive | inactive | inactive | inactive | – | inactive | inactive | inactive | inactive | – | inactive | inactive | inactive | inactive | inactive | –
6 | O=C(Cc1ccccc1)OCc1ccccc1 | inactive | inactive | inactive | inactive | inactive | inactive | – | – | – | inactive | inactive | inactive | – | inactive | – | inactive | inactive | inactive | –
7 | CC(C)(N)Cc1ccc(Cl)cc1 | inactive | inactive | inactive | inactive | inactive | inactive | inactive | – | – | – | inactive | inactive | inactive | inactive | inactive | inactive | inactive | inactive | –
8 | CS(=O)(=O)c1ccc(C(=O)C2C(=O)CCCC2=O)c([N+](=O)[O-])c1 | inactive | inactive | inactive | inactive | inactive | inactive | – | – | inactive | inactive | – | inactive | – | – | inactive | – | – | – | inactive
9 | CC1CN1P(=O)(N1CC1C)N1CC1C (stereo not drawn) | inactive | inactive | inactive | inactive | inactive | inactive | inactive | – | inactive | inactive | inactive | inactive | – | inactive | inactive | inactive | inactive | inactive | –
10 | CC(C)CP(=S)(S)CC(C)C | inactive | 15.4 µM (active) | inactive | inactive | inactive | inactive | inactive | inactive | – | inactive | inactive | – | inactive | inactive | inactive | inactive | inactive | inactive | –
11 | O=Cc1ccc2c(c1)OCO2 | inactive | inactive | inactive | inactive | inactive | inactive | inactive | – | inactive | inactive | inactive | inactive | – | inactive | inactive | inactive | – | inactive | –
12 | CC(C)(C)OC(=O)c1ncn2c1[C@@H]1CCCN1C(=O)c1c(Br)cccc1-2 | inactive | inactive | inactive | inactive | inactive | inactive | inactive | – | inactive | inactive | – | inactive | inactive | inactive | inactive | inactive | – | inactive | –
13 | CN(C1CCCCC1)C1CCCCC1 | inactive | inactive | inactive | inactive | inactive | inactive | inactive | – | inactive | inactive | inactive | inactive | – | inactive | inactive | inactive | inactive | inactive | –
14 | CC(C)CC#N | inactive | inactive | inactive | inactive | inactive | – | inactive | – | inactive | inactive | inactive | inactive | – | inactive | inactive | inactive | inactive | inactive | inactive
15 | CCc1cc2c(s1)-n1c(C)nnc1CN=C2c1ccccc1Cl | inactive | inactive | inactive | inactive | inactive | inactive | – | – | inactive | inactive | – | – | – | inactive | inactive | inactive | inactive | inactive | inactive
16 | O=CC=O | inactive | inactive | inactive | inactive | inactive | inactive | inactive | – | inactive | inactive | inactive | inactive | – | inactive | – | inactive | inactive | inactive | –
17 | O=P(O)(O)c1ccccc1 | inactive | inactive | inactive | inactive | inactive | inactive | – | – | inactive | – | inactive | inactive | inactive | inactive | inactive | inactive | inactive | inactive | inactive
18 | O=C1CN=C(c2ccccc2)c2cc(Cl)ccc2N1CC1CC1 | inactive | inactive | inactive | inactive | inactive | inactive | – | – | inactive | inactive | – | – | – | inactive | inactive | inactive | inactive | inactive | inactive
